Hits are enriched below; roughly 8.2% of the tested compounds scored in any of these assays.
SW480 rereplic – A quantitative high throughput screen for small molecules that induce DNA re-replication in SW480 colon adenocarcinoma cells; SW480 DNA re-replication, Hoechst DNA content imaging, 48 h; Potency, µM (titrated, usually from 46.1 µM), for inactives: at the highest dose re-replication activation, most hits filed as activators; actives 1.8% (n = 340,000); AID 624297, 2012; note: % of control where 0% means no effect; nearly all actives have a fitted effect of over 55% in size
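Cells (250 per well) received 23 nL compound or DMSO by pin tool and were kept 48 hr at 37 C, 5% CO2. Nuclei were then stained with Hoechst for 40 min and scanned for DNA content.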
ELG1 repair inh – qHTS screen for small molecules that inhibit ELG1-dependent DNA repair in human embryonic kidney (HEK293T) cells expressing luciferase-tagged ELG1. Potency, µM (titrated, usually from 46.1 µM), inactives show top-dose activity change, negative = inhibition, hits mostly inhibitors. AID 504467, 2011. actives 2.3% (n = 330,000). HEK293T ELG1-luciferase reporter, luminescence, 16 h; DNA damage induced by 5-fluorouridine; note: % is set by controls: 0 for no effect and ±100 for the full control effect; nearly all actives have a fitted effect of over 55% in size
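Luminescence from the luciferase reporter, measured 30 min after ONE-Glo reagent at room temperature, was the read-out. Beforehand, 2,000 cells per well were exposed for 16 hr at 37 °C to 5-fluorouridine together with compound or vehicle.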
KB-V1 cytotox – qHTS assay for MDR1-selective chemotherapeutics: Primary screen using the drug-selected MDR subline cells KB-V1 | actives 3.4% (n = 400,000) | AID 1347076, 2019 | Potency, µM (titrated, usually from 46.1 µM), hits mostly cytotoxic | KB-V1 MDR cells viability, CellTiter-Glo, 72 h; note: % is set by controls: 0 for no effect and ±100 for the full control effect; nearly all actives have a fitted effect of over 60% in size
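Compound-treated KB-V1 multidrug-resistant cells, 72 h, 37 degrees C; viability by CellTiter-Glo. Fitted qHTS curves give the values.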
KB-3-1 cytotox – qHTS assay for MDR1-selective chemotherapeutics: Primary screen using the parental adenocarcinoma cell KB-3-1 | KB-3-1 viability, CellTiter-Glo ATP luminescence, 72 h | Potency, µM (titrated, usually from 46.1 µM), usual class: cytotoxic | actives 1.4% (n = 400,000); note: % is set by controls: 0 for no effect and ±100 for the full control effect; nearly all actives have a fitted effect of over 60% in size
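Here the drug-naive KB-3-1 line serves as comparator for MDR sub-line selectivity; cells received compound titrations, 72 h at 37 °C, then CellTiter-Glo readout.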
MCF10A rerep – A quantitative high throughput screen for small molecules that induce DNA re-replication in MCF 10a normal breast cells. MCF 10A DNA re-replication, Hoechst nuclear intensity, 48 h. Potency, µM (highest dose often 46.1 µM), for inactives: top-dose activity, positive = re-replication, hits mostly activators. actives 2.9% (n = 350,000); note: % of control where 0% means no effect; nearly all actives have a fitted effect of over 50% in size
Starred values were filed as active, the others as inactive; i = inactive; ? = inconclusive; . = no result given. Calls come from the whole dose curve; as a rule, active = well fitted curve in the direction sought with a large enough effect; inconclusive = small, poorly fitted or top-dose-only effect, or another doubt; inactive = no such curve, though single readings can be large; an effect the other way counts as inactive or inconclusive. Potency is the fitted concentration of half-maximal effect.

SMILES	SW480 rereplic	ELG1 repair inh	KB-V1 cytotox	KB-3-1 cytotox	MCF10A rerep
c1ccc(Nc2ncnc3c2oc2ccccc23)cc1	1%	.	i	i	25%
CCn1nc(C(=O)Nc2cccc(S(=O)(=O)N3CCCC3)c2)c2ccccc2c1=O	-13%	?	?	i	4%
CCc1ccc(OCCOCC(O)CN2CCN(Cc3ccc(Cl)cc3)CC2)cc1 (centres undefined)	?	-17%	i	?	15µM*
Cc1ccccc1N(CC(=O)N/N=C/c1ccc(Cl)cc1)C(=O)c1ccccc1	?	-6%	21µM*	?	26µM*
CN(Cc1nc2ccccc2c(=O)[nH]1)C(=O)COc1ccccc1Cc1ccccc1	4%	-17%	i	i	21µM*
C=CCCC(=O)Nc1nc(C)c(-c2csc(Nc3cccc(OC)c3)n2)s1	?	15µM*	i	?	-46%
O=S(=O)(Oc1ccccc1)c1ccc(Cl)c(Cl)c1	-9%	.	?	i	-15%
CCc1cccc(C)c1NC(=O)COC(=O)CSCc1ccccc1	-13%	20%	i	i	-5%
O=C(NCc1nc2ccccc2[nH]1)c1c(F)cccc1F	.	.	i	i	.
Cc1ccc(C(=O)Nc2ccc(Br)cc2)cc1S(=O)(=O)N1CCOCC1	.	.	4.1µM*	10µM*	.
Cn1cc2ccc(-c3ccc4ncnc(NCc5cccs5)c4c3)cc2n1	.	.	i	i	.
CCOC(=O)c1ccc(CN(Cc2ccc(OC)cc2)S(=O)(=O)c2cccc(C(F)(F)F)c2)cc1	.	.	i	i	.
CCCOc1cccc(C2C(C(=O)c3cc4ccccc4o3)=C(O)C(=O)N2c2cc(C)on2)c1 (centres undefined)	26%	-4%	i	?	5.8µM*
Cc1ccc(CNC(=O)CSc2nnc(C)c3c(C)n(-c4ccccc4)nc23)cc1	.	.	i	i	.
CC(C)N=C(NS(=O)(=O)c1ccccc1)C(Cl)(Cl)Cl	5.8µM*	5.2µM*	23µM*	5.8µM*	5.8µM*
O=C(Nc1cccc(S(=O)(=O)Nc2ccc(Cl)cc2)c1)c1ccc(Cl)nc1	-5%	?	i	?	5%
CCc1ccccc1NC(=O)C(C)n1nc(-c2ccc(C)c(C)c2)ccc1=O (centres undefined)	.	.	i	i	.
Cc1ccc(C)c(N2CCN(C(=O)c3ccc4c(c3)c(C)c(C)n4C)CC2)c1	?	?	i	?	5.2µM*
Cc1ccn2c(NC3CCCC3)c(-c3ccncc3)nc2c1	-26%	-6%	i	i	3%
Cn1c(O)c(N=NC(=O)c2ccccc2O)c2ccccc21	?	?	16µM*	i	?
COc1ccccc1NC(=O)C1C2C=CC(C2)C1C(=O)NCc1cccnc1 (centres undefined)	-13%	-16%	i	i	4.6µM*
CCOc1ccc2c(c1)ncn2Cc1ccccc1	-2%	?	?	i	-7%
COC(=O)c1ccccc1NC(=O)c1nc(S(=O)(=O)Cc2ccccc2)ncc1Cl	-4%	-13%	i	i	?
O=C1CN(C(=O)c2cccc(Br)c2)c2ccccc2N1	?	-13%	10µM*	5.8µM*	23µM*
CCOC(=O)c1c(NC(=O)COC(=O)Cn2cnc3c2c(=O)n(C)c(=O)n3C)sc(C)c1CC	-60%	?	?	i	1%
SMILES	SW480 rereplic	ELG1 repair inh	KB-V1 cytotox	KB-3-1 cytotox	MCF10A rerep
Cc1nnc(NC(=O)c2ccc(S(=O)(=O)N3CCCCC3C)cc2)o1 (centres undefined)	17%	-4%	?	i	15%
COc1ccccc1N1CCN(C(=O)CCNC(=O)Cn2ccc3ccccc3c2=O)CC1	-2%	0%	i	i	8%
COc1ccc(C2CC(O)(c3ccccc3)Oc3cc(OC)cc(OC)c32)cc1 (centres undefined)	-4%	-19%	i	?	21µM*
Cc1cccn2c(=O)c3cc(C(=O)NC4CCCC4)c(=N)n(CC4CCCO4)c3nc12 (centres undefined)	?	-20%	?	?	9.2µM*
COc1ccccc1N1CCN(S(=O)(=O)CCNC(=O)CC2CCCCC2)CC1	-6%	12µM*	?	i	11%
CCOc1ccc(Cn2c3ccc(OC)cc3c3nc4ccccc4nc32)cc1	-4%	4%	i	?	5.8µM*
NC(Cc1ccc(C(F)(F)F)cc1)c1csc(Nc2nncc3ccccc23)n1 (centres undefined)	.	.	16µM*	?	.
CCOc1ccccc1NC(=O)Nc1ccc2c(c1)OCO2	-3%	?	i	i	14%
Cc1ccc(/C=C/c2ccc(N(C)C)cc2)[n+](C)c1	-2%	29%	i	2.1µM*	-11%
CCOc1ccc(NC(=O)Cn2c(=O)n(CC(=O)NCc3ccccc3Cl)c(=O)c3sccc32)cc1	.	.	i	i	.
COc1ccc(-c2nnn(CC(=O)N3CCN(c4ccc(F)cc4)CC3)n2)cc1	2%	10%	i	i	0%
COc1cccc(N(C(=O)Cn2nnc(-c3ccc(Cl)cc3)n2)C(C(=O)NCC2CCCO2)c2ccc(C)cc2)c1 (centres undefined)	5%	14%	i	i	2%
COc1ccc(NC(=O)c2oc3ccccc3c2NC(=O)C23CC4CC(CC(C4)C2)C3)c(OC)c1	.	.	i	23µM*	.
CC(C)Oc1ccc(CN2CCC2(C)C(=O)Nc2cccc3cccnc23)cc1 (centres undefined)	.	.	?	i	.
COc1ccc(/C=C2\CCc3ccccc3C2=O)cc1OC	?	?	16µM*	i	?
CC(C)Oc1ccccc1C1CC(=O)Nc2cc3c(cc21)OCO3 (centres undefined)	?	-1%	1.3µM*	2.6µM*	0.52µM*
Cc1ccc2nc(-c3cccs3)c(Nc3ccc4c(c3)OCCO4)n2c1	.	.	i	i	.
O=C(CCn1cnc2ccccc21)N/N=C/c1ccccc1O	8.2µM*	?	i	?	?
CSC(=S)NN=C(C)c1cccc(C)n1	0.37µM*	.	?	?	?
Cc1ccc(S(=O)(=O)[N-]c2nc3ccccc3nc2-n2cc[n+](Cc3ccccc3)c2)cc1	?	19%	i	i	?
